Laboratory results taken from the supplement of paper PMC11417369.
In all, about 25,000 sequences were measured (“ln(normalized median fluorescence intensity)”: median about 9.3, highest 2% from about 10 on). The list comes from a sample in which the highest values are over-represented; it also holds similar and randomly drawn sequences.

system: PF3D7_0420300 AP2 domain 1 (GST-tagged); test: gcPBM binding intensity (ln(normalized median fluorescence intensity)); higher = stronger DNA binding
In short: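 GST-fused DNA-binding domains of P. falciparum, expressed in E. coli, were applied at about 25 μg on average for 1 h to an Agilent 4 × 180k array of primer-extended double-stranded 36-bp intergenic genomic probes and negative controls. Binding intensity is the highest Masliner-normalised natural-log median intensity across replicate spots of either probe orientation, measured with Alexa488 anti-GST antibody and a 488 nm scan.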

Sequence	gcPBM binding intensity (ln)
CAATCAAATAGACACACACACACCTAAACATAAAAG [CACACA_site7322]	10.1
TGGGAATAAAAACACACACACACACCGATATATATA [CACACA_site5875]	10.3
ATTTACATTCACTTATGTACTTATATAATTTTATTT [XGTACX_site8150]	9.54
TAATATGAAATGTGTACACACGCACCCACAAAAAAA [CACACA_site8949]	9.74
AATATAAGCAAATACACACACACATATAAATATGTA [CACACA_site7741]	10.2
TGAACACAGACAAATACACACAAAAAAAATAAATAA [CACACA_site4298]	9.79
AACAAAATAAAACACACACACAAATGTACATATATA [CACACA_site2424]	10.2
TATATTTAATTATTATGTACTTATAATTTTTGAAAG [XGTACX_site8548]	8.95
CATACATATATTATTGCACACATATAAAATACCCCC [CACACA_site9292]	10.3
TTAAACCGTGGGAGCACACACACACCCAGACACATA [CACACA_site4337]	9.86
CATATAAAAATGTGCACACACACACCGATATATATT [CACACA_site4940]	10.1
AAAAAAAACAGACACACACACATACACATACATACA [CACACA_site2857]	10.2
TCAAAAATAAAGATCACACATATATATATATATATA [CACACA_site4381]	9.2
TCATAAATGAAACACACACACACATCTGGATACCCC [CACACA_site3332]	10.1
TAAATAAATTTATACACACACACACGGATATAAATA [CACACA_site6532]	10.1
ATAAAGAAAATATGGAGTACATTTATATCCAATATA [XGTACX_site3085]	9.17
TACAATCTAAAATACACACACACAAACATATATTTA [CACACA_site3702]	10.2
ATTACATTTTTGTTTTGTACATATATTTTATAAACA [XGTACX_site494]	9.34
TGGTAATACCCATACACACACACATACACATATATA [CACACA_site8877]	10.1
CGAACAAACAAATAAACACACAAAAAAAAATATATA [CACACA_site1825]	9.61
CTATTTCATGGACACACACACACAAACAAACATATA [CACACA_site4696]	10.2
AAAAAAATTGGGAAAAGTACTTGCAGCTAGCTAAAA [XGTACX_site5178]	9.18
AAATTATAAATAATTTGTACATAAAAATTGGTAAAG [XGTACX_site5197]	9.07

Sequence	gcPBM binding intensity (ln)
TGGAGGTCAGTTCACAGTACCCAGAAACTCTACGAG [XGTACX_site2007]	8.76
GTAAGAAACAGACACACACACATATAAATATAAATA [CACACA_site6515]	10.1
GTTAAAAAAAGGAGAGATCTCACACAAATATATATA [GTGCAC_negctrl_site117]	9.22
AAAAAAAAAACATACACACACACAAATATTTATATA [CACACA_site437]	10.1
CACATATATACACATACACACACACCCATACACCCA [CACACA_site8505]	10.2
TAAATAAGCACATACACACATACATACATACATAAA [CACACA_site4017]	9.87
AGTATAAATATATTATGTACATATATATTATACTTA [XGTACX_site2623]	9.09
GTTCATAAATTAAACACACACACACGGCTGGATACC [CACACA_site7545]	10.1
TGGTAATACACATACACACACACATACACATATATA [CACACA_site7312]	10.2
AAAAAAAAAAAACACACACACACACCCATATACATA [CACACA_site2664]	10.3
ACCATATAAATAAACACACACACACGGATATAAATA [CACACA_site7157]	10.1
ATTTATACATATAAACGTACATACATATATAATATT [XGTACX_site2969]	9.3
AGTTAATGAATAGGCACACATATATCTGTATAAATA [CACACA_site4448]	9.47
CTCAATATTATTACTACACACAAATTAAAATTTTCC [CACACA_site4203]	9.45
TATACGCAGAAACACACACACATACACCCACATACA [CACACA_site1723]	10
TACAGACAGAAATGCACACACATATTTATATTTATA [CACACA_site7139]	9.75
ATATATCTGTATGGCACACACGGATAAATATATATA [CACACA_site4668]	9.52
AACAAATACGGACACACACACACACTAGAAAAAAAA [CACACA_site4442]	10.2
TTTGGCTAGTCAAGTTGTACAAAAAAAAAAAAAAAA [XGTACX_site8382]	8.58
TTAATATATTAAATCTTACACACTAAAAAATATGTA [CACACA_site307]	9.16
TTTGAAGGAAGGGGGGGAGGGGCCATAACAAAGGAA [GTGCAC_negctrl_site408]	10.4
CATATACACGAACACACACACATATATATATATATA [CACACA_site4437]	9.84
ATGGGACATATATATACACACATATATATATATATA [CACACA_site1202]	9.46

Sequence	gcPBM binding intensity (ln)
ATAAATATATATTTACGTACATATTATATATATATA [XGTACX_site6172]	9.27
TAATAAAAAATATATACACACAAATAAATAAATAAA [CACACA_site4037]	9.83
TAACCATACATACATACACACACACCCACATATATA [CACACA_site8951]	10.1
CGTTTTCTATATCATTGTACATATTCATGTGTAAAT [XGTACX_site2741]	9.24
AGTATAAAAATAAGCACACACACAAATATATATTTA [CACACA_site923]	10.2
CTATTTCATAAACACACACACACAAACAAACATATA [CACACA_site8234]	10.4
ACCTATTTCAAACACACACACACACTAGCAAACATA [CACACA_site4695]	10.3
ATAAATACATATAAAAGTACACACACACACATATAT [XGTACX_site1744]	10.4
TATGAAGAAAAGAATTGTACGATGTTTATTTTGTAT [XGTACX_site8614]	9.22
CACGCATACAGACACACACACACACGGATATAAATA [CACACA_site6445]	10.3
TATATATATATAATAGTGCATAAATAAATATATAAA	9.28
CATATACTCGGACACACACACACACCGACAAAAAAA [CACACA_site4433]	10.1
GTTTCCTTAATATTCACACACATATCTATAATATAT [CACACA_site6959]	9.87
AAAAAAAAAAAACACACACACAAATACAAATACATA [CACACA_site415]	10.2
AAAATTTTTAGTTATACACACAACATAGAAAATATT [CACACA_site328]	9.47
TAAAGTATTACAACCACACACACACCGATATATTAT [CACACA_site9382]	9.99
GAGTAAAAATTAAAATGTACATATTATATATATTTA [XGTACX_site1319]	9.09
ATTATCTATCGTTTTTGTACTTACACCTTAATACAA [XGTACX_site7337]	9.58
CACACCCACAGACACACACACACATATATAATATAT [CACACA_site594]	10.2
TTATATTAATTTTGTTGTACTATTTGTGCATTAAAT [XGTACX_site4790]	9.21
CAAAAGAAGGTAAACACACACACACCCATACAAAAA [CACACA_site3765]	10.1
